# Several values for one entry are separate records, joined by “and”; a condition that tells them apart may be missing. Identical values can stand only once. About 2,600 (16%) of roughly 16,000 compounds were called active. Another 20% or so got no clear call; they are omitted. The call rests on the fitted dose curve; in most records, active means well fitted curve in the direction sought with a large enough effect; inconclusive means small, poorly fitted or top-dose-only effect, or effect the other way; inactive means no such curve, though single readings can be large or run the other way. Many of the other results were omitted from the sample, so actives are more common in it than they were. More than one record can exist for a structure, and the calls need not agree.
# Target: Cytochrome P450 2D6 (Homo sapiens) (UniProt P10635)
# Assay: Cytochrome panel assay with activity outcomes
# Conditions: recombinant CYP, pro-luciferin dealkylation, luminescence, p450-cyp2d6; series mostly up to 57.1 µM
# On the % scale 0 is the no-effect control and ±100 the full control effect.
# Cytochrome P450 2D6 (Homo sapiens), sequence (P10635 whole entry, looked up): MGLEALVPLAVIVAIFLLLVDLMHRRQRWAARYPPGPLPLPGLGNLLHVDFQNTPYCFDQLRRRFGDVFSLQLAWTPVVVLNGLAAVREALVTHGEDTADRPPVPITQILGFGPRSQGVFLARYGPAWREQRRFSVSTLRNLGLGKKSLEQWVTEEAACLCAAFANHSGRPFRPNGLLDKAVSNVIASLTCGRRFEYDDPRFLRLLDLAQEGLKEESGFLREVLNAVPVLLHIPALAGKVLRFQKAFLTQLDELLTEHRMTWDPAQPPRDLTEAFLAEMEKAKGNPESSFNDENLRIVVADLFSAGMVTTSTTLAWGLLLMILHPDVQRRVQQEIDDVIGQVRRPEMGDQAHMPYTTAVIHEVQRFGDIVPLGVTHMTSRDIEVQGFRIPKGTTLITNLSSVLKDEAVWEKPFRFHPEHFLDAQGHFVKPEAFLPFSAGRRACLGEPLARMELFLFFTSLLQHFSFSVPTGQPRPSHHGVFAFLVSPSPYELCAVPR
Compound,AC50,"activity, negative = inhibition"
CC(=O)OC1N=C(c2ccccc2)c2cc(Br)ccc2N(C)C1=O (stereo not drawn),inactive,
O=[N+]([O-])c1cc(O)c(O)c([N+](=O)[O-])c1,inactive,
OC(Cn1c2ccccc2c2ccccc21)C[n+]1ccccc1 (stereo not drawn),0.0126 µM (active),
O=C1NCN(c2ccccc2)C12CCN(CCCOc1ccc(F)cc1)CC2,0.158 µM (active),
NC[C@@H](Cc1ccccc1)P(=O)(O)O,,-3.95% [at 11.4 µM] (inactive)
COC(=O)N1CCC2(CCN(CC(C)C)CC2)CC1,10 µM (active),
CCCCCCCC/C=C\CCCCCCCC(N)=O,inactive,
C[C@]12CC[C@H]3c4ccc(O)cc4CC[C@@H]3[C@H]1CC[C@@H]2OC(=O)CCc1ccccc1,,-5.32% [at 11.4 µM] (inactive)
c1ccc(N2CCCC3(CCNCC3)C2)nc1,10 µM (active),
C[C@@]12CC(=O)[C@H]3[C@@H](CCC4=CC(=O)CC[C@]43C)[C@H]1CCC2=O,inactive,
CCc1ccc(CCN2CCCCC2)nc1,1.58 µM (active),
CN1CCN(c2ccc([N+](=O)[O-])c(N/N=C3\CN4CCC3CC4)c2)CC1,inactive,
C[C@H]1CCCC=CC2C[C@H](O)C[C@@H]2[C@H](O)/C=C\C(=O)O1 (stereo partly drawn),inactive,
O=c1[nH]oc2c1CCNC2,inactive,
CC(=O)OCC1=C(C(=O)[O-])N2C(=O)[C@@H](NC(=O)CCC[C@@H](N)C(=O)[O-])[C@@H]2SC1.[Zn+2],inactive,
CC(C)[C@H](CO)Nc1nc(Nc2cccc(Cl)c2)c2ncn(C(C)C)c2n1,inactive,
O=C1C[C@@H](c2ccc(O)cc2)Oc2cc(O)cc(O)c21,inactive,
NC(N)=NC(=O)c1nc(Cl)c(N)nc1N,inactive,
Nc1ncnc2c1ncn2[C@@H]1O[C@@H](COP(=O)(O)CP(=O)(O)OP(=O)(O)O)[C@H](O)[C@@H]1O,inactive,
CC[C@H](C(=O)[C@H](C)[C@H](O)[C@H](C)CCc1ccc(C)c(O)c1C(=O)O)[C@H]1O[C@](CC)([C@@H]2CC[C@@](O)(CC)[C@H](C)O2)C[C@H]1C,inactive,
N/C(=N\N=C/c1ccc(-c2ccc(O)c(C(=O)O)c2)o1)N[N+](=O)[O-],inactive,
Cc1ccc(N=Nc2c(O)[nH]c(=O)[nH]c2=O)c([N+](=O)[O-])c1,inactive,
CC[C@H]1CN2CC[C@@H]1C[C@H]2[C@@H](O)c1ccnc2ccc(OC)cc12,3.16 µM (active),
CCOC(=O)Cn1cc(C(=O)c2ccccc2F)c2ccccc21,inactive,

Compound,AC50,"activity, negative = inhibition"
O=C(O)c1ccccc1Nc1cccc(C(F)(F)F)c1,inactive,
O=C(Oc1ccccc1)N1CCC2(CC1)CN(C(c1ccccc1)c1ccccc1)C2,7.94 µM (active),
CCOP(=O)(OCC)C(NC(C)=O)C(Cl)(Cl)Cl (stereo not drawn),inactive,
CC(C)N(CC[C@@](C(N)=O)(c1ccccc1)c1ccccn1)C(C)C,inactive,
C[C@]12N[C@@H](Cc3ccccc31)c1ccccc12,inactive and 79.4 nM (active) and 5.01 µM (active),
CS(=O)(=O)N1CCCC(C(=O)N2CCC3(CC2)OCCO3)C1 (stereo not drawn),inactive,
CC[N+](CC)(CCCNC1=CC(=O)C(NCCC[N+](CC)(CC)Cc2ccccc2)=CC1=O)Cc1ccccc1,inactive,
Cc1noc(C)c1C(=O)N1CCC2(CCCN(CC(C)C)C2)CC1,12.6 µM (active),
C[C@H]1CC[C@@]2(NC1)O[C@@H]1C[C@H]3[C@@H]4CC=C5C[C@@H](O)CC[C@]5(C)[C@@H]4CC[C@]3(C)[C@@H]1[C@@H]2C,inactive,
O=c1cccc2n1CC1CNC[C@H]2C1,inactive,
COc1c2c(cc3c1OCO3)CCN(C)C2,3.98 µM (active),
C=C1[C@@H]2C[C@@]3([C@H]1O)[C@H]1C[C@@H]4[C@@]5(C)CC[C@H](O)[C@]4([C@H]1N(CC)C5)[C@H]3C[C@H]2O,,-0.649% [at 25.6 µM] (inactive)
N[C@H](CP(=O)(O)O)C(=O)O,inactive,
CN1C[C@@H](CS(=O)(=O)N(C)C)C[C@H]2c3cccc4c3c(cn4C)C[C@@H]21,3.98 µM (active),
Cc1ccc(S(=O)ON2CCC(C(=O)O)(c3ccccc3)CC2)cc1 (stereo not drawn),,20.9% [at 11.4 µM] (inactive)
C[C@@H]1CC[C@@H]2N(C1)C[C@H]1[C@@](O)([C@H](O)C[C@]3(O)[C@H]4CC[C@H]5[C@]6(O)O[C@]4(C[C@]13O)[C@@]5(C)CC[C@@H]6O)[C@@]2(C)O,,10.1% [at 11.4 µM] (inactive)
COc1ccc(C[C@H]2NC[C@H](O)[C@@H]2OC(C)=O)cc1,7.94 µM (active),
O=C(CCCN1CCC2(CC1)C(=O)NCN2c1ccccc1)c1ccc(F)cc1,2.51 µM (active) and 1 µM (active) and 1.58 µM (active),
CCCN[C@@H]1CCc2c(OC)cccc2[C@@H]1C,0.251 µM (active),
C/C(=C\C=C/[C@@H](C)C(=O)O)[C@H]1CN[C@H](C(=O)O)[C@@H]1CC(=O)O,inactive,
C[N+]1(C)C2CC[C@H]1CC(OC(=O)[C@@H](CO)c1ccccc1)C2 (stereo partly drawn),,12% [at 11.4 µM] (inactive)
NCc1cc(=O)[nH]o1,inactive,
COc1ccc2c(c1)CN([C@H](C)[C@@H]1CC[C@@H]3[C@H]4CC[C@H]5C[C@@H](O)CC[C@@]5(C)[C@H]4CC[C@]31C)CO2,3.16 µM (active),
CC(C)(C)NC[C@H](O)c1cc(Cl)c(N)c(Cl)c1,inactive,

# — PubChem BioAssay AID1851 (National Center for Advancing Translational Sciences (NCATS), 2009)
